High-throughput results as filed in PubChem.
JMJD2A Tudor inh = JMJD2A Tudor domain (human) inhibition | hit rate 4.4% among 390,000 | Potency, µM (doses to about 114 µM), inactives show at the highest dose activity change, negative = inhibition, hits mostly inhibitors | O75164 | AlphaScreen JMJD2A-Tudor / H3K4me3 peptide binding; further: on the % scale 0 is the no-effect control and ±100 the full control effect; nearly all actives have a fitted effect of over 50% in size
HP1b chromo inh = HP1-beta chromodomain-methylated histone interaction inhibition. P83916. AlphaScreen HP1-beta / biotin-H3K9me3 peptide binding. Potency, µM (top dose mostly 114 µM), for the others: at the highest dose activity change, negative = inhibition, actives largely listed as inhibitors. hit rate 0.56% among 390,000. AID 540317; further: nearly all actives have a fitted effect of over 70% in size
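HP1-beta protein (50 nM final) preincubated 30 min at room temperature with biotinylated H3(1-18)K9me3 peptide (50 nM) in PBS pH 7.4, 0.01% Tween-20, then compound added for 30 min. AlphaScreen streptavidin donor/nickel chelate acceptor beads (10 ug/mL final), 30 min dark, luminescence read.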
BAZ2B block = blocks human BAZ2B; Q9UIF8; AlphaScreen BAZ2B-H3K14Ac peptide displacement; Potency, µM (titrated, usually from 114 µM), for inactives: at the top dose activity change, negative = inhibition, hits mostly inhibitors; hit rate 4.4% among 360,000; further: on the % scale 0 is the no-effect control and ±100 the full control effect; nearly all actives have a fitted effect of over 60% in size
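Multi-concentration screen (max 110 uM) measuring displacement of acetylated histone H3 peptide from BAZ2B by AlphaScreen, using 50 nM protein, 50 nM peptide and 10 ug/mL streptavidin donor plus Ni-chelate acceptor beads.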
L3MBTL1 block = inhibitors of human L3MBTL1. hit rate 0.66% among 230,000. AID 485360. Potency, µM (highest dose often 57.1 µM), without a hit: at the top dose activity, negative = inhibition, most hits filed as inhibitors. Q9Y468. AlphaScreen L3MBTL1–H3K9me1 peptide binding; further: on the % scale 0 is the no-effect control and ±100 the full control effect; nearly all actives have a fitted effect of over 60% in size
Target sequence (Q9Y468 whole entry, looked up): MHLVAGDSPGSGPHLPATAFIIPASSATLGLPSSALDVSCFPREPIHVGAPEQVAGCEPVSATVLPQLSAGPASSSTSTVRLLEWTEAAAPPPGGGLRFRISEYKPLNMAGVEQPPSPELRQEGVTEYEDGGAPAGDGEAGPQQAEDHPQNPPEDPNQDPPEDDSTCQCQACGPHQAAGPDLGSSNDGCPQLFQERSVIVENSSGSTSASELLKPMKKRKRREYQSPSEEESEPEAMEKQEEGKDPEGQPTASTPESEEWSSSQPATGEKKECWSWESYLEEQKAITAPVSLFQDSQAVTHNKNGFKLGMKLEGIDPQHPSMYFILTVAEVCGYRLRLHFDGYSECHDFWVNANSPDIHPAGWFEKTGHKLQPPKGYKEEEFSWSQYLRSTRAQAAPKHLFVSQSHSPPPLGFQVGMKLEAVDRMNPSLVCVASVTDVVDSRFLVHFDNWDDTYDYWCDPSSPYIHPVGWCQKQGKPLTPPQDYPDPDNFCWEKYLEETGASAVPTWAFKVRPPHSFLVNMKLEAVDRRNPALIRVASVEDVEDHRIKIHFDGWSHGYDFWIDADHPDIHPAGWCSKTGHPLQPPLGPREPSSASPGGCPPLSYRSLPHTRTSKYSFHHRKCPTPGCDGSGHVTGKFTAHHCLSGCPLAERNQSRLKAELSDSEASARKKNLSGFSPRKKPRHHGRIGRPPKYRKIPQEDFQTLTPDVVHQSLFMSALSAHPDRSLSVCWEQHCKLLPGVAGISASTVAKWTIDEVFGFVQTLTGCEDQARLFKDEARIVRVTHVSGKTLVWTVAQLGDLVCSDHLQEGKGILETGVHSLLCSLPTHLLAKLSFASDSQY
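L3MBTL1 50 nM + b-AHA-H3(1-15)K9me1 75 nM, 30 min RT; compound added, 30 min RT; streptavidin donor/Ni-chelate acceptor beads 10 ug/mL each final, 30 min RT dark; AlphaScreen read.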
G9a inh = blocks human histone lysine methyltransferase G9a; hit rate 8.8% among 350,000; Potency, µM (top dose mostly 102 µM), inactives show at the highest dose activity, negative = inhibition, actives largely listed as inhibitors; G9a H3K9 monomethylation, AlphaScreen, 2 h; Q96KQ7; further: on the % scale 0 is the no-effect control and ±100 the full control effect; nearly all actives have a fitted effect of over 75% in size
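AlphaScreen read-out: biotin-H3K9 peptide (500 nM) methylation by 20 nM enzyme with 20 uM SAM, 2 h at room temperature after 15 min compound preincubation; anti-monomethyl H3K9 antibody plus donor/acceptor beads, 10 min dark.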
Sfp inh = blocks B. subtilis Sfp PPTase activity. Q9F4F7. Biochemical Sfp PPTase activity, qHTS. Potency, µM, for inactives: largest response in the series, negative = inhibition, hits mostly inhibitors. hit rate 3.5% among 310,000;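 further: the enzyme is Sfp with the accession as filed and its product quenches rhodamine fluorescence; 0% = enzyme reaction without inhibitor and -100% = no enzyme wells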
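Compounds were incubated with enzyme (final 15 nM) for 15 min at room temperature before substrate addition started the reaction. Fluorescence at 525 nm excitation, 598 nm emission was recorded immediately and after 30 minutes.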
The depositor's hits bear a star; ? = inconclusive; · = not tested or not shown; [ ] = dose if it differs, or a comment. Shown are actives, neighbours in structure and some others; about 12% of the full set was active somewhere. The call rests on the fitted dose curve; in most records, active means well fitted curve in the direction sought with a large enough effect; inconclusive means small, poorly fitted or top-dose-only effect, or another doubt; inactive means no such curve, though single readings can be large; an effect the other way counts as inactive or inconclusive. Potency means the concentration at half of the fitted maximal effect.

SMILES	JMJD2A Tudor inh	HP1b chromo inh	BAZ2B block	L3MBTL1 block	G9a inh	Sfp inh
O=C1c2cccnc2C(Nc2ccc(F)c(Cl)c2)N1Cc1cccs1 (stereo unspecified)	-10%	17%	?	·	50µM*	-10%
S=C(NCCCN(Cc1ccc(Cl)cc1)c1ccc(-c2ccccc2)cn1)NCCCN(Cc1ccc(Cl)cc1)c1ccc(-c2ccccc2)cn1	?	-7%	·	·	·	·
Cc1nnc(NC(=O)c2ccccc2Oc2ccccc2)s1	-3%	28%	-9%	6%	20%	12%
C[C@@H](c1ccccc1)N1C(=O)[C@H]2[C@H]3[C@H](O)[C@H](O)C/C(=N/OCc4ccccc4)[C@H]3CC[C@@H]2C1=O	·	·	·	·	·	23%
CN(C)c1ccc(CNc2nc(-c3ccco3)nn2S(C)(=O)=O)cc1	-34%	25%	?	·	?	·
O=C(CN1CCN(c2ccc(O)cc2)CC1)Nc1cc(S(=O)(=O)N2CCCCC2)ccc1Cl	?	50µM*	·	-4%	7.9µM*	56µM*
O=C(O)c1ccccc1Nc1ccc([N+](=O)[O-])cc1C(=O)O	32µM*	-5%	?	·	32µM*	16%
Cc1ccc(-c2nc3ccccn3c2Nc2ccc3c(c2)OCCO3)o1	50µM*	?	45µM*	·	13µM*	·
COc1cc(/C=C2/C(=N)N3N=C(C)SC3=NC2=O)ccc1OS(=O)(=O)c1ccc(C)cc1	-8%	11%	-2%	·	18%	-1%
Cn1c2ccccc2c(=O)c2ccc(NCCc3cccs3)cc21	15%	58%	·	-17%	·	·
Cc1cccc(N(C)C(=O)CCS(=O)(=O)c2ccc3c(c2)oc(=O)n3C)c1	-22%	0%	0%[57.1 µM]	·	2.8µM*	·
Cc1ccc2nc(-c3cccc(SC4CCCCC4)c3)c(NC3CCCCC3)n2c1	-29%	12%	·	-3%	·	·
CCN(CC)C(=O)Cn1cc(S(=O)(=O)CC(=O)Nc2ccc(F)cc2F)c2ccccc21	-2%	11%	-4%	·	·	7%
C=C1CC2C(=O)N(Cc3ccccc3)C(C(=O)O)C1N2C(=O)OC(C)(C)C (stereo unspecified)	-17%	17%	·	·	·	0%
O=c1cc(-c2ccccc2)n2c(SCc3ccccc3Cl)nnc2[nH]1	-10%	40%	1%	·	-41%[59 µM]	·
CC1=C(C(N)=O)C(c2ccco2)C(C(N)=O)=C(C)N1	-2%	41%	?	-4%	56µM*	?
COc1ccc(CNC(=O)COC(=O)/C=C/c2cccc(Cl)c2)cc1	8%	19%[57 µM]	·	2%	·	·
COc1ccc(-c2cnc(-c3cccnc3)o2)cc1	·	·	·	·	·	-6%
Cc1ccc(C(=O)COC(=O)c2cc(=O)[nH]c3ccccc23)cc1C	-33%	?	50µM*	3%	28µM*	6%
O=C(NCc1ccccn1)C1Nc2ccc(C(F)(F)F)cc2C2C=CCC12 (stereo unspecified)	?	11%	·	·	·	·
COC(=O)c1cccc(Cn2nc(C)c([N+](=O)[O-])c2C)c1	50µM*	9%	-15%	·	5%[59 µM]	7%
O=C(OCC(=O)c1ccc(Cl)s1)c1cnccn1	-29%	0%	?	·	35µM*	2%
CC(C)(C)c1cc(Cl)ccc1OCCOCCN1CCCC1	20µM*	-31%	?	-2%	25µM*	?
c1ccc(N2CCN(C3CC4CCC3C4)CC2)cc1 (stereo unspecified)	-7%	36%	-18%	·	79µM*	-1%
O=C(NNC(=S)Nc1ccccc1)c1ccncc1	-4%	12%	-8%	-1%	?	3%
SMILES	JMJD2A Tudor inh	HP1b chromo inh	BAZ2B block	L3MBTL1 block	G9a inh	Sfp inh
Cc1ccc(-c2cc(-c3ccc(F)cc3)c(C#N)c(N)n2)o1	40µM*	16%	-26%	15%	8.9µM*	?
Cc1ccc(NC(=S)N(Cc2ccc(Br)cc2)Cc2ccc(C(=O)O)cc2)cc1C	-27%	-19%	-28%	·	45µM*	17%
COc1ccc(-n2nc([N+](=O)[O-])c(=NCc3cccnc3)n2O)cc1	-15%	21%	-9%	13%	18%[59 µM]	5%
COC(=O)CCC(=O)OC1(C)C(=O)C=C2C=C(c3ccc(C#N)cc3)OC=C2C1=O (stereo unspecified)	·	·	·	·	·	10%
CC(C)(C)c1ccc(C2NC(=O)c3n[nH]c(-c4cccs4)c32)cc1 (stereo unspecified)	-10%	38%	·	·	7%[59 µM]	·
CC(Oc1ccc(F)cc1)C(=O)Nc1ccc(N2CCOCC2)cc1N1CCOCC1 (stereo unspecified)	-16%	4%	-34%	-7%	56µM*	·
CN1CCN(CCCc2c3c(cc4c2CCC4)CCC3)CC1	-32%	6%	?	-8%	?	-9%
O=C(c1cc(-n2cnnc2)ccc1Cl)N1CCN(c2nc(-c3ccccc3)cs2)CC1	56µM*	?	-2%	6%	6%	17%
Cc1ccc(NC(=O)c2cc(C(C)(C)C)nn2Cc2ccccc2)cc1	-8%	33%	1%	11%	·	14%
Cc1ccc(NC(=S)NCc2ccc3c(c2)cc(C)n3C)c(C)c1	22µM*	?	?	-3%	-28%	13%
